“And” between values parts separate entries of the source, which are not always exact repeats. Equal values may be shown once. Screen size: about 5,500 compounds; about 2,000 (36%) were called active. Not shown: some 18% with an inconclusive outcome. Cut-off read from the data, not from the text of the source: active = normalized growth mostly below about 0.91 (no sharp cut-off); inconclusive = no clear call, values can overlap the other calls; inactive = mostly above about 0.92. The list shows a part of the results.
Assay: chemical genetic growth profiling, strain panel (AID 1159580);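 note: tested at 20 µM; growth read once vehicle control cultures reached saturation at 30 °C; 1 = growth at the plate median or of vehicle wells; lower values mean less growth of the strain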
Details: S. cerevisiae deletion strains, growth OD

Measured: normalized growth

COc1cc(-c2coc3cc(O[C@@H]4O[C@H](CO)[C@@H](O)[C@H](O)[C@H]4O)c(OC)c(O)c3c2=O)cc(O)c1OC
inactive: locus YAL021C, strain ccr4, stronger effect = lower value 1.01 | locus YAL026C, strain drs2, stronger effect = lower value 1.01 | locus YAL030W, strain snc1, stronger effect = lower value 0.988 | locus YBL061C, strain skt5, stronger effect = lower value 0.997 | locus YBR009C, strain hhf1, stronger effect = lower value 0.986 | locus YBR021W, strain FUR4, stronger effect = lower value 1.02 | locus YBR023C, strain chs3, stronger effect = lower value 0.989 | locus YBR171W, strain sec66, stronger effect = lower value 0.99 | locus YBR229C, strain ROT2, stronger effect = lower value 0.994 | locus YBR231C, strain swc5, stronger effect = lower value 0.983 | locus YBR279W, strain paf1, stronger effect = lower value 1 | locus YCL011C, strain gbp2, stronger effect = lower value 0.999 | locus YCL016C, strain dcc1, stronger effect = lower value 0.996 | locus YCL029C, strain bik1, stronger effect = lower value 1.01 | locus YCL061C, strain MRC1, stronger effect = lower value 0.994 | locus YCL069W, strain vba3, stronger effect = lower value 1.01 | locus YCR088W, strain abp1, stronger effect = lower value 0.997 | locus YDL005C, strain med2, stronger effect = lower value 0.98 | locus YDL035C, strain GPR1, stronger effect = lower value 1.04 | locus YDL040C, strain nat1, stronger effect = lower value 0.994 | locus YDL074C, strain BRE1, stronger effect = lower value 1.08 | locus YDL101C, strain DUN1, stronger effect = lower value 0.987 | locus YDL185W, strain tfp1, stronger effect = lower value 0.997 | locus YDL192W, strain arf1, stronger effect = lower value 1.02 | locus YDR001C, strain nth1, stronger effect = lower value 1.01 | locus YDR069C, strain doa4, stronger effect = lower value 0.986 | locus YDR101C, strain arx1, stronger effect = lower value 1.03 | locus YDR137W, strain rgp1, stronger effect = lower value 1.02 | locus YDR150W, strain NUM1, stronger effect = lower value 1.02 | locus YDR159W, strain sac3, stronger effect = lower value 0.973 | locus YDR162C, strain NBP2, stronger effect = lower value 1.03 | locus YDR195W, strain ref2 0.939 | locus YDR297W, strain sur2, stronger effect = lower value 1.01 | locus YDR318W, strain mcm21, stronger effect = lower value 1.02 | locus YDR334W, strain swr1, stronger effect = lower value 0.997 | locus YDR335W, strain msn5, stronger effect = lower value 1 | locus YDR388W, stronger effect = lower value 1 | locus YDR392W, strain spt3, stronger effect = lower value 0.874 | locus YDR502C, strain sam2, stronger effect = lower value 1 | locus YEL003W, strain gim4, stronger effect = lower value 0.982 | locus YEL037C, strain rad23, stronger effect = lower value 1.01 | locus YEL061C, strain CIN8 (second series), stronger effect = lower value 1 | locus YEL061C, strain CIN8, stronger effect = lower value 1 | locus YER015W, strain faa2, stronger effect = lower value 1 | locus YER016W, strain bim1, stronger effect = lower value 0.996 | locus YER110C, stronger effect = lower value 0.996 | locus YER111C, strain swi4, stronger effect = lower value 1 | locus YER155C, strain BEM2 (second series), stronger effect = lower value 0.928 | locus YER155C, strain BEM2, stronger effect = lower value 0.991 | locus YER167W, strain BCK2, stronger effect = lower value 0.993 | locus YFR010W, strain ubp6, stronger effect = lower value 0.999 | locus YGL078C, strain dbp3, stronger effect = lower value 0.988 | locus YGL086W, strain mad1, stronger effect = lower value 1 | locus YGL167C, strain pmr1, stronger effect = lower value 0.996 | locus YGL173C, strain kem1, stronger effect = lower value 1 | locus YGL227W, strain vid30, stronger effect = lower value 0.995 | locus YGL240W, strain doc1, stronger effect = lower value 0.961 | locus YGL248W, strain PDE1, stronger effect = lower value 0.982 | locus YGL253W, strain hxk2, stronger effect = lower value 1.02 | locus YGR135W, strain pre9, stronger effect = lower value 0.97 | locus YGR252W, strain gcn5, stronger effect = lower value 0.997 | locus YHR013C, strain ard1, stronger effect = lower value 0.979 | locus YHR027C, strain rpn1, stronger effect = lower value 0.995 | locus YHR030C, strain SLT2, stronger effect = lower value 1.01 | locus YHR079C, strain IRE1 (second series), stronger effect = lower value 1 | locus YHR079C, strain IRE1, stronger effect = lower value 1.01 | locus YHR094C, strain hxt1, stronger effect = lower value 0.993 | locus YHR129C, strain ARP1, stronger effect = lower value 0.999 | locus YHR142W, strain chs7, stronger effect = lower value 1.02 | locus YHR200W, strain rpn10, stronger effect = lower value 1 | locus YIL066C, strain RNR3, stronger effect = lower value 1 | locus YIL073C, strain SPO22, stronger effect = lower value 1.05 | locus YIL125W, strain kgd1, stronger effect = lower value 0.997 | locus YIR030C, strain dcg1, stronger effect = lower value 0.994 | locus YJL092W, strain hpr5, stronger effect = lower value 1 | locus YJL095W, strain BCK1 (second series), stronger effect = lower value 1 | locus YJL095W, strain BCK1, stronger effect = lower value 1.02 and 1.01 | locus YJL115W, strain asf1, stronger effect = lower value 0.993 | locus YJL129C, strain trk1, stronger effect = lower value 1 | locus YJL134W, strain LCB3, stronger effect = lower value 0.992 | locus YJL154C, strain vps35, stronger effect = lower value 0.997 | locus YJL164C, strain tpk1, stronger effect = lower value 1 | locus YJL166W, strain qcr8, stronger effect = lower value 0.991 | locus YJL168C, strain set2, stronger effect = lower value 0.995 | locus YJL187C, strain SWE1 (second series), stronger effect = lower value 0.991 | locus YJR043C, strain POL32, stronger effect = lower value 1.05

Source: PubChem BioAssay AID1159580 (chemical genetic matrix, 2015)
